Screens (PubChem)
HDAC3 inh – human HDAC3 inhibition; O15379; recombinant HDAC3, fluorogenic peptide/trypsin coupled, fluorescence; inhibition, % at 8.3 µM; actives 0.15% (n = 320,000); AID 2718; in the data active means inhibition above about 26%, passing the limit was not always enough; inconclusive means no clear call, values can overlap the other calls
Target sequence (O15379 whole entry, looked up): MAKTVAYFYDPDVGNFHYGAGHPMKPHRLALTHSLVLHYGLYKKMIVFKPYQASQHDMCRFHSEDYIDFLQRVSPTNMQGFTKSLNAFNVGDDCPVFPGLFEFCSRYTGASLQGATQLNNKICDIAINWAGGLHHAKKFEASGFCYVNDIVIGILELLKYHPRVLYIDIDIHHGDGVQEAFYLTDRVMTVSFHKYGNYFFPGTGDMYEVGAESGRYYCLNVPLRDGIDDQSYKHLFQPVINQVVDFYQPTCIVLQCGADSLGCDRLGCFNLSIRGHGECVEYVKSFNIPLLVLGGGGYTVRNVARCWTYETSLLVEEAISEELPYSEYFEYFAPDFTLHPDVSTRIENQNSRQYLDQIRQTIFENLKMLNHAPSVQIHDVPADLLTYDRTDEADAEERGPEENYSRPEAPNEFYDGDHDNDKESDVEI
ALR inh – blocks human ALR sulfhydryl oxidase activity; P55789; purified ALR, DTT oxidation, H2O2 HRP-luminol luminescence; inhibition, % (test concentration not listed); actives 3.8% (n = 290,000);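 active means mean replicate inhibition above about 79%, with every replicate also reaching it, limit read from the data; inconclusive means only one of the two criteria met; inactive means mean below limit and not every replicate reaching it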
Target sequence (P55789 whole entry, looked up): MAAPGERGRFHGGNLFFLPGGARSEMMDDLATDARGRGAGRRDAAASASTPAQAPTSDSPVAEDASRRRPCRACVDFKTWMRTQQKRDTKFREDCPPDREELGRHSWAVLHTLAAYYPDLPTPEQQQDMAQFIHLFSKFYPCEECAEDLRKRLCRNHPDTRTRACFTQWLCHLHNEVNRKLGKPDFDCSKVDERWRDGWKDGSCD
Rtt109 Vps75 – inhibitors of Candida albicans Rtt109/Vps75 histone acetyltransferase | inhibition, % at 34.9 µM | AID 540336 | purified Rtt109/Vps75, ThioGlo CoA-SH fluorescence, 4 h | Q5AAJ8 | actives 0.16% (n = 330,000);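 active means inhibition of at least 50% in every replicate; inconclusive means best replicate reaches 50% inhibition but some replicates fall short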
GRK2 inh – inhibitors of human GRK2 displacing RNA aptamer. AID 488847. actives 0.59% (n = 330,000). inhibition of aptamer binding, % at 10 µM. bead flow cytometry, FAM-aptamer displacement from GRK2. P25098;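 active means inhibition of aptamer binding above 40%, roughly 3 SD of noise, on plates passing a quality check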;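 further: median bead fluorescence of bound FAM aptamer so fluorescent compounds give negative values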
Efflux pump mplx – antifungal efflux pump inhibition, Nile Red retention. S. cerevisiae Candida pump triplex. inhibition, % at 10 µM. actives 0.44% (n = 330,000);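 active means plate passing quality check with inhibition over a set limit, or well fluorescence over plate mean plus 4 SD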;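 further: Nile Red retained in pooled yeast measured as flow cytometry median fluorescence; 0% = buffer negative control and 100% = Enniatin B positive control; higher means more Nile Red kept so more efflux inhibition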
Rce1 inhib – inhibitors of yeast Ras-converting enzyme. actives 0.27% (n = 290,000). Q03530. yeast membranes, quenched prenylated peptide cleavage fluorescence. calls only;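 active means fall in fluorescence gain of 50% or more versus controls, with final raw signal at or below 3038400; inconclusive means same 50% fall but final raw signal above 3038400; inactive means fall in fluorescence gain under 50%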;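 further: plate controls were neutral control wells for no effect and wells lacking membranes for full effect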
Starred values were filed as active, the others as inactive; i = inactive; u = inconclusive; x = no result shown; + = active, no number. Shown are actives, neighbours in structure and some others; about 4.5% of the full set was active somewhere.

SMILES | HDAC3 inh | ALR inh | Rtt109 Vps75 | GRK2 inh | Efflux pump mplx | Rce1 inhib
NC(=O)C1CCN(C(=O)CCC(=O)N2CCOc3ccc(Cl)cc32)CC1 | 12 | 3 | -8 | 0 | 0 | i
Cn1cnc(S(=O)(=O)NC2CCN(Cc3c(F)cccc3Cl)CC2)c1 | -10 | 2 | -4 | 0 | 0 | i
CCN(CC(=O)NCc1cccs1)C(=O)c1ccc(NS(=O)(=O)c2ccc(F)cc2)cc1 | -2 | 1 | -1 | 0 | 0 | i
Cc1cc(C(=O)COc2ccc3ccc(=O)oc3c2)c(C)n1Cc1cccs1 | -5 | 88* | -2 | 23 | 0 | i
CCCc1cc(=O)[nH]c(SCc2ccccc2Cl)n1 | 0 | 99* | -10 | 0 | 0 | x
O=C(CSCc1nc2c(nnn2Cc2ccc(F)cc2)c(=O)[nH]1)Nc1cccc(C(F)(F)F)c1 | 9 | 96* | -11 | 2 | 0 | i
C#CCOc1ccc(/C=C2/C(=O)NN(c3ccc(F)cc3)C2=O)cc1OC | 3 | 98* | -1 | 3 | 0 | i
CC(/C=C1\SC(=S)N(NC(=O)c2ccc(C)cc2)C1=O)=C\c1ccccc1 | 9 | -7 | 0 | 4 | 0 | i
CC[n+]1c(/C=C(\C)SC)sc2ccccc21 | x | 13 | 1 | 5 | 0 | i
O=C(O)c1cccc2c3c([nH]c12)CCCC3 | 5 | 87* | -3 | 0 | 0 | i
O=C(CSc1nc(=O)n2ccccc2n1)NCc1ccccc1 | -3 | 0 | 22 | 4 | 0 | i
CCOC(=O)c1cc(-c2ccccc2)nc2c(O)cccc12 | x | x | -8 | x | x | x
Nc1cc(Cl)ccc1C(=O)OCC(=O)NCC1CCCO1 (stereo not drawn) | -30 | -3 | -12 | 4 | 0 | x
COc1cc(C2SCC(=O)N2Cc2ccccc2)cc(OC)c1OC (stereo not drawn) | -3 | x | 0 | 0 | 0 | i
Brc1ccc(-c2nc3ncccn3c2NC2CCCCC2)o1 | 0 | 99* | 3 | 0 | 0 | i
COc1ccc2cc(C(=O)C3CCCN(C(=O)c4cc(=O)n(C)c(=O)n4C)C3)ccc2c1 (stereo not drawn) | -39 | -6 | 12 | 2 | 0 | +
CSC(=S)N/N=C(\C)c1ccccc1 | 2 | 44 | -2 | 0 | 0 | i
C=CCOc1cccc(C(=O)N2CCCC(Nc3ccc4c(c3)OCCO4)C2)c1 (stereo not drawn) | 0 | 91* | 5 | 5 | 0 | i
O=C(Nc1ccc(Nc2ccccc2)cc1)c1ccco1 | 11 | 92* | 16 | 0 | 0 | i
N#Cc1c(-c2ccccc2)nc(SCC(=O)Nc2ccccc2F)[nH]c1=O | 0 | 99* | 1 | 2 | 0 | x
COC(=O)c1[nH]c2ccc(C)cc2c1NS(=O)(=O)c1ccc(F)c(C)c1 | 3 | 30 | 1 | 0 | 0 | i
NC(=O)c1ccc(OCC(F)(F)C(F)(F)C(F)(F)C(F)(F)C(F)(F)C(F)F)cc1 | 31* | -2 | -4 | 0 | 0 | i
COc1ccc(-c2c(-c3ccccc3OC)oc3ccccc23)cn1 | 2 | -13 | 0 | 0 | 0 | x
Cc1ccc(NC2CCCN(C(=O)c3ccc4[nH]ccc4c3)C2)cc1C (stereo not drawn) | 1 | 88* | -1 | 0 | 0 | i
CCOC(=O)C1CCN(Cc2ccc(N(C)C)cc2)CC1 | 1 | 99* | 2 | 1 | 0 | x
SMILES | HDAC3 inh | ALR inh | Rtt109 Vps75 | GRK2 inh | Efflux pump mplx | Rce1 inhib
Cc1ccc(NC2Sc3ccccc3NC2=O)cc1Cl (stereo not drawn) | 5 | 0 | 0 | 2 | 0 | i
CCOC(=O)c1cc2sccc2n1CC(=O)O | 0 | -4 | -3 | 2 | 0 | i
OCCCc1n[nH]c(=S)n1-c1ccccc1 | 9 | 37 | -3 | 3 | 0 | i
O=C(CSc1nnc(Cc2cccs2)n1C1CCCCC1)N1CCN(C(=O)c2ccco2)CC1 | 9 | 33 | 51* | 1 | 0 | i
Cc1cc(C)[n+](-c2ccc(Oc3ccccc3)c(S(=O)(=O)[O-])c2)[nH]1 | 9 | -3 | 3 | 0 | 0 | i
CCOc1ccccc1OCCC(=O)NNC(=O)Cn1nc(C)cc1C | -3 | -9 | -1 | 0 | 0 | i
COc1ccc(N(CCC(=O)O)S(=O)(=O)c2ccc(C)cc2C)cc1 | 5 | 0 | 2 | 2 | 0 | i
CC(C)CCN1CCN(C2CCN(c3ccc4c(c3)OCO4)CC2)CC1CCO (stereo not drawn) | -5 | 99* | 0 | 0 | 0 | i
COc1cc(/C=N/NC(=O)c2cccc(NC(=O)c3ccccc3C)c2)ccc1O | 9 | 95* | 7 | 0 | 0 | i
CC1=NN(c2ccccc2)C(=O)/C1=C/C=C/C=C/N(C)C | 9 | 96* | x | 8 | 1 | x
Cc1ccc(-c2nc(CS(=O)CC(=O)NCCN(CC(C)C)CC(C)C)c(C)o2)cc1 (stereo not drawn) | 4 | 99* | -2 | 1 | 0 | i
C#CCOc1ccccc1CNc1ccccc1 | 1 | 98* | u | 0 | 0 | i
CCCCCn1c(SCC(=O)CC(=O)OCC)nc2cc(C(=O)N3CCC(C(N)=O)CC3)ccc2c1=O | 8 | 91* | 2 | 0 | 0 | x
O=C(O)CSc1nc(-c2ccccc2)c(-c2ccccc2)[nH]1 | -13 | x | -2 | 1 | 0 | i
CCN(CC)S(=O)(=O)c1ccc(N2CCCC2)c(NC(=O)c2ccc(N3CCCC3=O)cc2)c1 | -3 | -2 | 9 | 0 | 0 | i
CC1CCCC(NC(=O)CCC(=O)NCc2ccccc2)C1C (stereo not drawn) | -3 | 1 | -4 | 1 | 0 | i
COc1ccc(C2CC(=O)C(C=NCCN3CCN(C(=S)Nc4ccccc4)CC3)=C(O)C2)cc1OC (stereo not drawn) | 10 | -5 | 2 | 1 | 0 | i
NC(=O)SCC(=O)Nc1ccccc1C(=O)O | 1 | 94* | -2 | 1 | 0 | i
O=C(Nc1ccc(N2CCOCC2)cc1)C1CC(O)CN1S(=O)(=O)c1ccc(Cl)cc1 (stereo not drawn) | 2 | 78* | -7 | 5 | 0 | i
CCOC(=O)CN1C(=O)C2(OCCCO2)c2ccccc21 | 5 | -3 | -5 | 1 | 0 | i
O=c1c(OC2OC(CO)C(O)C(O)C2OC2OC(CO)C(O)C(O)C2OC2OC(CO)C(O)C(O)C2O)c(-c2ccc(O)c(O)c2)oc2cc(O)cc(O)c12 (stereo not drawn) | 7 | 99* | -6 | 3 | 0 | x
